About 83,000 compounds went through this panel and 20% of them were active in at least one assay; those are over-represented in the sample as a whole.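 For each line, cells grew in 96-well plates with the test compound present at a single concentration for 48 hours.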 Values without a mark were called inactive. The source made the active and inactive calls. Rule for the calls: active = growth percent below 10; inactive = the rest.
test system: MCF7 breast; test: NCI-60 one-dose screen, 48 h (100 = growth as untreated, 0 = no growth, -100 = all killed); conditions: 10 µM unless noted

Structure (SMILES)	growth
COc1ccc2oc3c4[nH]c5ccccc5c4c4c(c3c2c1)C(=O)N(O)C4=O	90.3%
O=S(=O)(NCCCNc1nccc(-n2cnc3ccccc32)n1)c1ccc(F)cc1	63.7%
CCNC(=O)Oc1ccc(/C(=C(/C)c2ccc(Cl)cc2)c2ccc(OCCN(C)C)cc2)cc1	18.1%
Oc1ccc(CSc2nnc(-c3ccc(Oc4ccccc4)cc3)n2-c2ccccc2)c2cccnc12	4.86% (active)
Fc1ccc(-c2cc3nc(C(Cl)Cl)nc(-c4cccs4)n3n2)cc1	3.99% (active)
Fc1ccccc1/C=C(/C1=NCCN1)n1cnc2ccccc21	86.2%
COc1ccc2c(c1)c(-c1nn3c(=O)cc(-c4ccccc4)nc3s1)cn2C	18.9%
O=C1c2cc(Br)ccc2-n2c1nc1cc(Br)ccc1c2=O	59.3%
CCOC(=O)C1=C(C)Nc2nnc(Nc3ccccc3)n2C1c1ccccc1 (stereo not drawn)	55.7%
CCc1ccc(NC(=O)N[C@@H](Cc2cccc(C)c2)C(=O)N[C@@H]2C(=O)N3CCC[C@H]3C(=O)N3CCCC[C@H]3C(=O)N[C@@H](CO)C(=O)N3C[C@H](C)C[C@H]3C(=O)O[C@H]2C)c(F)c1	17.6%
COc1ccc(-c2cc(-c3cccc4ccccc34)n3c(n2)nc2ccccc23)cc1OC	15.4%
COc1cc2oc(-c3cccc(NC(=O)c4cc(NC(=O)[C@H](C)N)ccc4Cl)c3)cc(=O)c2c(OC)c1OC	91.4%
CC(=O)c1ccc(NC(=O)COc2ccc(C3SCC(=O)N3c3ccc(Br)cc3)cc2)cc1 (stereo not drawn)	89.6%
O=C(O)CNS(=O)(=O)c1ccc(Oc2ccc(S(=O)(=O)NCC(=O)O)cc2)cc1	93.2%
C/C(=C(/C)C1CC1CCN(C(=O)c1ccc([N+](=O)[O-])cc1)S(=O)(=O)c1ccc(C)cc1)C1CCCCC1 (stereo not drawn)	86.9%
COCCOc1ccc(-c2csc(NC(=O)CN3CCN(CCO)CC3)n2)cc1NS(=O)(=O)c1cccc2c(N(C)C)cccc12	93.6%
CCN1C/C(=N\S(=O)(=O)c2ccccc2)N(CC)C1=S	97.3%
Cc1ccc(C2CC(c3ccc(Nc4nc(NCCO)nc(Nc5ccc(Cl)cc5)n4)cc3)=Nc3c(N)nc(N)nc3N2)cc1 (stereo not drawn)	-68.4% (active)
CSc1nccc(-c2c(-c3ccc(F)c(OCc4ccc(F)cc4)c3)nc3sccn23)n1	65%

Structure (SMILES)	growth
Clc1ccccc1/C=C/c1nn2c(-c3ccncc3)nnc2s1	66.4%
O=S(=O)(Nc1ccc(-n2cnc3cc(-c4ccc(O)cc4)ccc32)cc1)C1CC1	73.9%
COc1cc2c3c(n(CCCNC4CCCCC4)c(=O)c2cc1OC)-c1cc2c(cc1C3=O)OCO2	-78.1% (active)
CCOc1ccc2nc(NC(=O)Nc3ccccc3C)sc2c1	27.7%
CS(=O)(=O)c1ccc(-c2nn(-c3ccccc3)cc2/C=N/NC(=O)c2ccncc2)cc1	93.8%
Oc1ccc(CSc2nnc(-c3ccccc3)n2-c2ccccc2)c2cccnc12	3.8% (active)
O=C(c1ccc(O)cc1)[C@@H]1[C@@H]2CCCN2[C@@]2(C(=O)N(C(=O)c3ccc(F)cc3)c3ccccc32)[C@H]1c1ccc(F)cc1	86.3%
CNC(=O)c1c(NC(=O)c2ccc(F)cc2F)sc2c1CCC(=O)C2	7.35% (active)
Nc1n[nH]c2cccc(C#Cc3cccc(NC(=O)c4cccc(OC(F)(F)F)c4)c3)c12	58.8%
Cc1cn(-c2cc(NC(=O)c3cncc(C#Cc4cnc5ccc(OCCCS(C)(=O)=O)nn45)c3)cc(C(F)(F)F)c2)cn1	0.458% (active)
COc1c([C@@H](CC(C)C)OC(C)=O)ccc2c1C(=O)OCc1cc(C)cc(O)c1O2	18.4%
COc1cc(C(=O)C[n+]2ccc3ccccc3c2)cc(OC)c1OC	96.3%
COc1ccc(CCN2C(=O)CSC2=S)cc1OC	29.3%
C/C(=N\NC(=O)CSc1nc2sc3c(c2c(=O)n1-c1ccccc1)CCC(C)C3)c1ccc(Cl)cc1 (stereo not drawn)	14%
Cn1nc(Nc2ccccc2)c(C(=O)NN)c1N	89.7%
N/C(=N\c1nc2c(Cl)cccc2s1)C(Cl)(Cl)Cl	49.3%
COc1cc(O)c2c(c1)/C=C/C[C@H](O)[C@H](O)C(=O)/C=C\C[C@H](C)OC2=O	0.782% (active)
CCCCCCNC(=O)Oc1ccc(/C(=C(/C)c2ccccc2)c2ccc(OCCN(C)C)cc2)cc1	18%
CS(=O)c1nccc(-c2c(-c3ccc(F)c(OCc4ccc(F)cc4)c3)nc3sccn23)n1 (stereo not drawn)	-50.1% (active)

Source: PubChem BioAssay (NCI)
